# Screens (PubChem BioAssay)
# Hits are enriched below; roughly 4.1% of the tested compounds scored in any of these assays.
# MPTP inh – permeability transition pore inhibition; isolated mouse mitochondria, Ca2+ swelling absorbance, 30 min; 360,000 compounds, 1.4% hits; inhibition, % at 10 µM;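 active = inhibition of 50% or more, scaled per plate between neutral and stimulator controls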
# beta cell repl – MIN6 beta-cell proliferation induction. MIN6 cells proliferation, ATPlite luminescence, 48 h; cells starved in 0.2% serum; 100% = growth in 10% serum. proliferation, % at 10 µM. 330,000 compounds, 0.29% hits. AID 2380;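 active = compounds whose signal lies at least 3.5 SD above the mean of all wells on their plate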
# FAS TE block – blocks the thioesterase domain of human fatty acid synthase; P49327; recombinant FAS-TE, OMFH fluorogenic substrate, fluorescence endpoint; inhibition, % at 15 µM; 360,000 compounds, 0.67% hits;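 active = compounds whose normalised, plate-corrected inhibition of enzyme fluorescence in the single-dose primary screen is 50% or more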
# GRIN3A LBD mod – modulators (binders) of human NR3A ligand-binding domain; NR3A LBD differential scanning fluorimetry, Tm shift; 0% = protein alone, 100% = glycine-bound protein; Tm shift relative to glycine control, % at 25 µM; 340,000 compounds, 2.5% hits;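 active = melting temperature shift of at least 10% of the positive control shift, at one fixed dose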
# pCIP destab – p/CIP protein destabilization; Q05BA5; F442A p/CIP-EGFP cells, EGFP fluorescence, 16 h; decrease of EGFP signal, % at 10 µM; 290,000 compounds, 0.01% hits;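 active = EGFP signal decrease of at least 30% at 10 µM or well 3 SD below plate mean, unless failing retest; inactive = the rest, including hits failing retest or dose response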
# Target sequence (Q05BA5 1-1403): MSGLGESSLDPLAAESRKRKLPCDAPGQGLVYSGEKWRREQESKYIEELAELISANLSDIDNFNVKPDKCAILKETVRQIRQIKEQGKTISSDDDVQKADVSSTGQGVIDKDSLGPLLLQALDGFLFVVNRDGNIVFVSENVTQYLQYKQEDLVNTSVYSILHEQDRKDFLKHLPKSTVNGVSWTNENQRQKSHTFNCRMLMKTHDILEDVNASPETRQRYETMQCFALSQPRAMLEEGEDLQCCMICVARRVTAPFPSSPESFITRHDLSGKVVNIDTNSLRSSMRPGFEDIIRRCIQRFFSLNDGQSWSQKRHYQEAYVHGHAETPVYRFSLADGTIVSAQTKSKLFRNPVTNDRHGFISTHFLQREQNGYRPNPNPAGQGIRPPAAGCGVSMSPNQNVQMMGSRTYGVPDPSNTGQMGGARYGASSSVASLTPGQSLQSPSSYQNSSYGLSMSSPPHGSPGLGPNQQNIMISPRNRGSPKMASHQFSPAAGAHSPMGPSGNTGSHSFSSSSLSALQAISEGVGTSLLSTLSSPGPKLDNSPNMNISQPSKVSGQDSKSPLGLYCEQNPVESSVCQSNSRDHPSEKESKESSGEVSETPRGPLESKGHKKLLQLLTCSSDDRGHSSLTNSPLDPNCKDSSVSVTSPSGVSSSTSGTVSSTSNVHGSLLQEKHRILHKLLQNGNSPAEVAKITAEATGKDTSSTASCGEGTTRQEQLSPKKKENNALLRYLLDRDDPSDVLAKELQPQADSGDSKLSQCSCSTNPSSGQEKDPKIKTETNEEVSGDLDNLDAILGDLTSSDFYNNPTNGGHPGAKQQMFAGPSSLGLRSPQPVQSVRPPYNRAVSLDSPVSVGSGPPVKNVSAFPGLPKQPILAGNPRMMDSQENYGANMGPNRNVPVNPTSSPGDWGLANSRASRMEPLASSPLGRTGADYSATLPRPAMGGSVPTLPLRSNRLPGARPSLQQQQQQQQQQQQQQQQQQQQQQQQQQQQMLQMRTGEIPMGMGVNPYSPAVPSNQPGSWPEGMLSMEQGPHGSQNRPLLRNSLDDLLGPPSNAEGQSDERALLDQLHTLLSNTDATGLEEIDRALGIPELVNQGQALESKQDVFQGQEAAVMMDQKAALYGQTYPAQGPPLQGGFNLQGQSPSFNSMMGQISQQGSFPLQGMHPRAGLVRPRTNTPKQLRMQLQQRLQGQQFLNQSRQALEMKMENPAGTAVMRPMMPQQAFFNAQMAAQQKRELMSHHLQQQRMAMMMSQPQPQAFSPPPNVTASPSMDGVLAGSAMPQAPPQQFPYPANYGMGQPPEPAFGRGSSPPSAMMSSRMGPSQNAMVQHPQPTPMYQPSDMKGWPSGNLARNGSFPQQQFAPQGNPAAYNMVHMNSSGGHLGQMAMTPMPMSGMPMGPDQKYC
# A number is an active result; . = inactive; / = no result shown.
SMILES,MPTP inh,beta cell repl,FAS TE block,GRIN3A LBD mod,pCIP destab
Nc1cccc(C(=O)OCC(=O)Nc2cccc3c2C(=O)c2ccccc2C3=O)c1,.,.,.,33,.
CN(C)S(=O)(=O)c1cc(NC(=O)COC(=O)CCSc2ccc(Cl)cc2)ccc1Cl,.,.,.,13,.
COc1cc2cc(C)c(Br)c(OC)c2cc1OC,.,/,.,.,/
Cc1ccccc1-n1c(SCC(=O)Nc2ccccc2)nc2nc3c(cc2c1=O)CCCC3,.,.,.,.,.
CCC(C(=O)OCC(=O)c1c(N)n(CC(C)C)c(=O)n(C)c1=O)c1ccccc1 (stereo unspecified),.,.,.,.,/
COC(=O)c1ccc(N2C(c3cccc(OC)c3)=Cc3ccc(F)cc3C2c2c(C)[nH]c3ccccc23)cc1 (stereo unspecified),.,/,.,/,/
COc1ccc(OCC(=O)NNC(=O)c2cccs2)cc1,.,.,.,.,.
CCOc1ccc2cc(S(=O)(=O)N3CCCCC3)ccc2c1,.,.,.,.,.
COc1ccc(O)c(-c2cc(-c3cccc(Br)c3)n[nH]2)c1,.,.,.,15.8,.
COc1cccc2c1C1COC3C4CC(C(=O)O)C(C(C2)N13)N4C (stereo unspecified),.,/,.,14,/
O=C1NC[C@H](CCCCN2C[C@H](Cc3ccccc3)N(CC3CCCCC3)C(=O)C2=O)N(CC2CCCCC2)C1=O,.,/,.,/,/
COc1cccc(NC(=O)CSc2nc3c([nH]c4ccccc43)c(=O)n2C)c1,.,.,.,37.9,.
CCOC(=O)c1c(N)sc(C(=O)Nc2ccccc2)c1C,.,.,.,27,.
COc1cc(NC(=O)c2cnc(N)o2)cc(C(=O)Nc2cccc(C(F)(F)F)c2)c1,.,.,.,.,.
CC(=O)c1c(C)oc2ccc(NS(=O)(=O)c3ccc(F)cc3C)cc12,.,.,.,.,.
Cc1nc(SCC(=O)NCC2CCCO2)c2c3c(sc2n1)CCC3 (stereo unspecified),.,.,.,20,.
COc1ccc(C(=O)Nc2nc3c(s2)Cc2cc(OC)ccc2-3)cc1,.,.,.,10.8,.
CC(C)N(C(=O)c1ccc(Cc2cn(C)c3ccccc23)nc1)C(C)C,.,/,.,/,/
CC(=O)Nc1ccc(/C=C/c2nc(-c3ccccc3O)n[nH]2)cc1,.,.,.,21,.
Cc1nnc2nc(-c3ccccc3)nc(-c3ccccc3)n12,.,.,.,11.8,.
CC(C)NC(=O)C1(C)CSCC(=O)N1Cc1cccs1 (stereo unspecified),.,/,/,/,/
CCOC(=O)N(C)c1c(CC)nc2c(OCc3ccc(Cl)cc3)cccn12,.,/,.,/,/
Cc1cc(NC(=O)c2ccc(F)cc2)n(-c2ccccn2)n1,.,.,.,.,.
O=C(/C=C/c1ccc(Cl)cc1)NC(=S)Nc1ccc(C(=O)O)cc1,.,.,.,.,.
N=C1S/C(=C\c2ccc(O)cc2)C(=O)N1c1ccc(F)cc1,.,.,.,22,.
SMILES,MPTP inh,beta cell repl,FAS TE block,GRIN3A LBD mod,pCIP destab
Cc1ccc(/C=N/NC(=O)c2nnn(-c3nonc3N)c2CSc2ccccc2)cc1,.,.,.,40,.
Cc1cn(C2OC(COC(=O)c3ccccc3)C(O)C2O)c(=O)[nH]c1=O (stereo unspecified),.,.,.,.,.
CC(C)(O)CC[C@@H](O)[C@](C)(O)C1CC[C@@]2(O)C3=CC(=O)[C@@H]4C[C@@H](O)[C@@H](O)C[C@]4(C)C3CC[C@]12C (stereo partly specified),.,.,.,10,/
CC1=NN2C(=N)/C(=C\c3cc(C)n(-c4ccc(C)cc4)c3C)C(=O)N=C2S1,.,.,.,21.8,.
COc1ccc(CC(=O)Nc2ccc(S(=O)(=O)N3CCOCC3)cc2)cc1,.,.,.,.,/
C[C@@H]1CN([C@H](C)CO)C(=O)c2cc(Br)cnc2O[C@@H]1CN(C)Cc1ccc(F)cc1,.,/,.,/,/
CCOC(=O)Cc1csc(NC(=O)c2sc3nc4cc(C)ccc4cc3c2N)n1,.,.,.,28,.
C/C(=N\OC(=O)Nc1ccc(Cl)cc1)c1ccc(F)c(F)c1,.,.,.,36,.
CCOC(=O)C1CCN(S(=O)(=O)c2ccc3c(c2)CC(C)N3C(=O)C2CCC2)CC1 (stereo unspecified),.,.,.,24,.
CCOc1ccc(-c2c(C(=O)N/N=C/c3ccc(OC(C)C)cc3)nnn2-c2nonc2N)cc1,.,.,.,11,.
Cc1ccc(-n2c(C)cc(C(=O)CN3CCOCC3)c2C)cc1C,.,.,.,18,.
NC1(C(=O)O)CCCCC1c1ccccc1 (stereo unspecified),.,/,.,.,/
O=C(Nc1ccc2nc(-c3ccccc3)[nH]c2c1)c1ccco1,.,.,.,.,.
CCc1ccc(O)c(-c2cc(C(=O)Nc3cccnc3)[nH]n2)c1,.,.,.,19.6,.
O=c1[nH]c(-c2ccc(Cl)cc2)cs1,.,.,.,.,.
CCOc1ccc(/C=C/C(=O)Nc2cccc(C(C)=O)c2)cc1,.,.,.,28.6,.
O=C(c1cc(C2CC2)nn1-c1ccccc1)N1CCN(S(=O)(=O)c2ccccc2F)CC1,.,/,.,/,/
Cc1ccc([N+](=O)[O-])cc1N(CC(=O)Nc1ccc(S(=O)(=O)Nc2cccc(C(F)(F)F)c2)cc1)S(C)(=O)=O,.,.,.,12,.
O=C1c2cccc3cccc(c23)C(=O)N1/N=C/c1ccc(O)cc1O,.,.,.,25,.
COc1cccc(C(=O)Nc2nnc(SCC(=O)Nc3ccc(NC(C)=O)cc3)s2)c1,.,.,.,37,.
Cc1ccccc1C[n+]1cccc2ccccc21,.,.,.,13,/
Cc1ccccc1C(C(=O)NC1CCCCC1)N(C(=O)c1ccccn1)c1cccnc1 (stereo unspecified),.,.,.,.,.
O=C(Nc1ccc(CSc2ccccc2)cc1)c1ccccc1,.,.,.,.,.
S=c1cn[nH]c2ccccc12,.,/,.,.,/
CC1=C(C(=O)N(C(C)C)C(C)C)CC(CC(=O)NC2CC2)C(=O)N1Cc1ccc(F)cc1 (stereo unspecified),.,/,.,/,/
SMILES,MPTP inh,beta cell repl,FAS TE block,GRIN3A LBD mod,pCIP destab
CC(C)(C)Nc1nc(SCC(=O)Nc2ccccc2Cl)nc(N2CCOCC2)n1,.,.,.,17,.
Oc1ccc(/C=N/n2c3ccccc3c3ccccc32)cc1,.,.,.,16,.
CC(C)CC1C(=O)N(Cc2cn(CCC3OCCO3)nn2)CCS(=O)(=O)N1Cc1ccc(-c2ccc(Cl)c(Cl)c2)cc1 (stereo unspecified),.,/,.,/,/
CC(/C=C1\SC(=O)N(CC(=O)Nc2cccc(O)c2)C1=O)=C\c1ccccc1,.,.,.,19,.
COc1ccc(Cl)cc1-c1nc(-c2ccc(NC(=O)c3cccs3)cc2)no1,.,.,.,35,.
O=S1(=O)C[C@H](N2CCN(CCO)CC2)[C@@H](COCc2ccccc2)N1,.,/,.,/,/
Cc1cc(O)c(-c2cc(C(=O)Nc3cccnc3)[nH]n2)cc1C,.,.,.,26.5,.
O=C(OCC(=O)N1CCNC1=O)c1ccccc1Cl,.,/,.,/,/
CCOC(=O)[C@H]1[C@H]2COc3ccc(Br)cc3[C@@H]2N2C(=O)c3cc(F)c(F)cc3NC(=O)[C@@]12C,.,.,.,.,/
Cn1c(N)c(C(=O)COC(=O)c2cccc(S(=O)(=O)N3CCCCC3)c2)c(=O)n(C)c1=O,.,.,.,.,.
CCCCNC(=S)N(C)/N=C/c1c(C)[nH]c2ccccc12,.,.,.,12,.
CCCCOc1ccc(/C=C/C(=O)NCCc2nc3ccccc3[nH]2)cc1,.,.,.,11.9,.
